{"source": "PubChem BioAssay (NCI)", "note": "Compounds without any hit were thinned out: in the full panel of roughly 83,000, 20% have a hit.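 A percent growth of 40 corresponds to 60% growth inhibition; 0 means no net growth; -100 means all cells died. Active threshold: below 10.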 Unmarked numbers belong to inactive results. Calls of active or inactive are those of the source.", "data": [{"system": "NCI-H226 lung", "experiment": "NCI-60 one-dose screen, 48 h (100 = growth as untreated, 0 = no growth, -100 = all killed)", "conditions": "10 µM", "values": [{"smiles": "Cc1ccc(N)cc1[N+](=O)[O-]", "growth": "114%"}, {"smiles": "CC(C)COC(=O)COC(=O)OCCOCCOC(=O)OCC(=O)OCC(C)C", "growth": "100%"}, {"smiles": "Nc1ccc(N)c([N+](=O)[O-])c1", "growth": "94.1%"}, {"smiles": "CC1(c2ccccc2)NC(=O)NC1=O", "note": "(stereo not drawn)", "growth": "98.3%"}, {"smiles": "O=[N+]([O-])c1ccc(CO)cc1", "growth": "98.4%"}, {"smiles": "O=c1cc(-c2ccccc2)[nH]c2c1CCCC2", "growth": "54.3%"}, {"smiles": "C=C1CC/C=C(\\C)C(=O)C[C@@H]2[C@@H]1CC2(C)C", "growth": "107%"}, {"smiles": "Brc1cnc2ccccc2c1", "growth": "105%"}, {"smiles": "C=CCNc1nnc(C)s1", "growth": "99.8%"}, {"smiles": "COc1ccc(/C(C#N)=C2C=C/C(=N/O)c3ccccc3\\2)cc1", "growth": "36%"}, {"smiles": "Cc1cc(C)c(CC(=O)O)c(C)c1", "growth": "99.8%"}, {"smiles": "Cc1ccc(O)c(C(=O)c2ccccc2)c1", "growth": "104%"}, {"smiles": "COc1ccc(C(O)c2ccccc2)cc1", "note": "(stereo not drawn)", "growth": "94%"}, {"smiles": "CCOC(=O)c1cc(/C=C/c2ccc(Cl)cc2Cl)on1", "growth": "14.9%"}, {"smiles": "CC(=O)c1ccc(C)c(N)c1", "growth": "95.8%"}, {"smiles": "NC(=S)CN1CCOCC1", "growth": "114%"}, {"smiles": "CNC(=S)NC(C)(C)C", "growth": "102%"}, {"smiles": "CC(=O)Nc1c(C)cc(C)cc1C", "growth": "101%"}, {"smiles": "O=C(Nc1cc(-c2ccccc2)[nH]n1)c1ccc(Cl)cc1", "growth": "88.4%"}, {"smiles": "O=C(OCC(O)C1OC(c2ccccc2)OC(COC(=O)c2ccccc2)C1O)c1ccccc1", "note": "(stereo not drawn)", "growth": "99.6%"}, {"smiles": "O=C(NC1CCCCC1)OCc1c(COC(=O)NC2CCCCC2)c(-c2ccc(Cl)c(Cl)c2)n2c1CCC2", "growth": "2.9% (active)"}, {"smiles": "CC(C)=C(NC(=O)c1ccccc1)C(=O)O", "growth": "103%"}, {"smiles": "Nc1ccc(N=Nc2ccc(S(=O)(=O)O)cc2)c2ccccc12", "growth": "87%"}, {"smiles": "CCCCOC(OCCCC)c1ccccc1", "growth": "107%"}, {"smiles": "CN(C)c1ccc(C(c2ccc(O)cc2)c2ccc(N(C)C)cc2)cc1", "growth": "92.9%"}, {"smiles": "CN(C)c1ccc(CNC(C(=O)c2ccccc2)c2ccccc2)cc1", "note": "(stereo not drawn)", "growth": "101%"}, {"smiles": "CC(=O)OCC1CCCO1", "note": "(stereo not drawn)", "growth": "100%"}, {"smiles": "Cc1cc(C(O)(c2ccc(Nc3ccccc3)cc2)c2ccc(Nc3ccc(S(=O)(=O)O)cc3)cc2)ccc1N", "note": "(stereo not drawn)", "growth": "28.9%"}, {"smiles": "CN(C)Cc1cc(C(C)(C)CC(C)(C)C)ccc1O", "growth": "91.2%"}, {"smiles": "Oc1ccc(Cc2ccccc2)c2cccnc12", "growth": "75.7%"}, {"smiles": "C=CC[N+](C)(C)C", "growth": "93.6%"}, {"smiles": "COc1ccccc1C1OC2=Nc3cc(C)c(C)cc3NC2C1=O", "note": "(stereo not drawn)", "growth": "21.7%"}, {"smiles": "CC(C(=O)O)(C1CCCCC1)C1(O)CCCCC1", "note": "(stereo not drawn)", "growth": "102%"}, {"smiles": "O=C1C[C@H](c2ccccc2)[C@H](c2ccccc2)C1", "growth": "97.6%"}, {"smiles": "CN1C(=O)CN2CCc3ccccc3C2c2cc(Cl)ccc21", "note": "(stereo not drawn)", "growth": "60.8%"}, {"smiles": "C1CNC(C2=NCCN2)=N1", "growth": "103%"}, {"smiles": "O=c1[nH]c(O)c(/C=C2/C=Nc3ccccc32)[nH]1", "growth": "92.1%"}, {"smiles": "COc1cccc(Sc2ccc([N+](=O)[O-])c3no[n+]([O-])c23)c1", "growth": "85.3%"}, {"smiles": "NC(=O)c1ccc(N=C(N)N=C(N)N)cc1", "growth": "84.1%"}]}, {"system": "NCI-H322M lung", "experiment": "NCI-60 one-dose screen, 48 h (100 = growth as untreated, 0 = no growth, -100 = all killed)", "conditions": "10 µM", "values": [{"smiles": "Cc1ccc(N)cc1[N+](=O)[O-]", "growth": "129%"}, {"smiles": "CC(C)COC(=O)COC(=O)OCCOCCOC(=O)OCC(=O)OCC(C)C", "growth": "118%"}, {"smiles": "Nc1ccc(N)c([N+](=O)[O-])c1", "growth": "101%"}, {"smiles": "CC1(c2ccccc2)NC(=O)NC1=O", "note": "(stereo not drawn)", "growth": "97.2%"}, {"smiles": "O=[N+]([O-])c1ccc(CO)cc1", "growth": "98.9%"}, {"smiles": "O=c1cc(-c2ccccc2)[nH]c2c1CCCC2", "growth": "50.8%"}, {"smiles": "C=C1CC/C=C(\\C)C(=O)C[C@@H]2[C@@H]1CC2(C)C", "growth": "119%"}, {"smiles": "Brc1cnc2ccccc2c1", "growth": "106%"}, {"smiles": "C=CCNc1nnc(C)s1", "growth": "96.7%"}, {"smiles": "COc1ccc(/C(C#N)=C2C=C/C(=N/O)c3ccccc3\\2)cc1", "growth": "48.5%"}, {"smiles": "Cc1cc(C)c(CC(=O)O)c(C)c1", "growth": "100%"}, {"smiles": "Cc1ccc(O)c(C(=O)c2ccccc2)c1", "growth": "138%"}, {"smiles": "COc1ccc(C(O)c2ccccc2)cc1", "note": "(stereo not drawn)", "growth": "93.7%"}, {"smiles": "CCOC(=O)c1cc(/C=C/c2ccc(Cl)cc2Cl)on1", "growth": "81.6%"}, {"smiles": "CC(=O)c1ccc(C)c(N)c1", "growth": "121%"}, {"smiles": "NC(=S)CN1CCOCC1", "growth": "91.6%"}, {"smiles": "CNC(=S)NC(C)(C)C", "growth": "98.4%"}, {"smiles": "CC(=O)Nc1c(C)cc(C)cc1C", "growth": "103%"}, {"smiles": "O=C(Nc1cc(-c2ccccc2)[nH]n1)c1ccc(Cl)cc1", "growth": "79.4%"}, {"smiles": "O=C(OCC(O)C1OC(c2ccccc2)OC(COC(=O)c2ccccc2)C1O)c1ccccc1", "note": "(stereo not drawn)", "growth": "109%"}, {"smiles": "O=C(NC1CCCCC1)OCc1c(COC(=O)NC2CCCCC2)c(-c2ccc(Cl)c(Cl)c2)n2c1CCC2", "growth": "48.6%"}, {"smiles": "CC(C)=C(NC(=O)c1ccccc1)C(=O)O", "growth": "104%"}, {"smiles": "Nc1ccc(N=Nc2ccc(S(=O)(=O)O)cc2)c2ccccc12", "growth": "91.8%"}, {"smiles": "CCCCOC(OCCCC)c1ccccc1", "growth": "104%"}, {"smiles": "CN(C)c1ccc(C(c2ccc(O)cc2)c2ccc(N(C)C)cc2)cc1", "growth": "98.4%"}, {"smiles": "CN(C)c1ccc(CNC(C(=O)c2ccccc2)c2ccccc2)cc1", "note": "(stereo not drawn)", "growth": "92.8%"}, {"smiles": "CC(=O)OCC1CCCO1", "note": "(stereo not drawn)", "growth": "98.7%"}, {"smiles": "Cc1cc(C(O)(c2ccc(Nc3ccccc3)cc2)c2ccc(Nc3ccc(S(=O)(=O)O)cc3)cc2)ccc1N", "note": "(stereo not drawn)", "growth": "25%"}, {"smiles": "CN(C)Cc1cc(C(C)(C)CC(C)(C)C)ccc1O", "growth": "100%"}, {"smiles": "Oc1ccc(Cc2ccccc2)c2cccnc12", "growth": "-2.54% (active)"}, {"smiles": "C=CC[N+](C)(C)C", "growth": "108%"}, {"smiles": "COc1ccccc1C1OC2=Nc3cc(C)c(C)cc3NC2C1=O", "note": "(stereo not drawn)", "growth": "80.3%"}, {"smiles": "CC(C(=O)O)(C1CCCCC1)C1(O)CCCCC1", "note": "(stereo not drawn)", "growth": "101%"}, {"smiles": "O=C1C[C@H](c2ccccc2)[C@H](c2ccccc2)C1", "growth": "99.7%"}, {"smiles": "CN1C(=O)CN2CCc3ccccc3C2c2cc(Cl)ccc21", "note": "(stereo not drawn)", "growth": "93.4%"}, {"smiles": "C1CNC(C2=NCCN2)=N1", "growth": "90.9%"}, {"smiles": "O=c1[nH]c(O)c(/C=C2/C=Nc3ccccc32)[nH]1", "growth": "107%"}, {"smiles": "COc1cccc(Sc2ccc([N+](=O)[O-])c3no[n+]([O-])c23)c1", "growth": "88.7%"}, {"smiles": "NC(=O)c1ccc(N=C(N)N=C(N)N)cc1", "growth": "90.6%"}]}]}
